Sampled rows, rich in hits. Any-hit rate of the full collection: about 11%.
NIH3T3 tox = NIH 3T3 cell cytotoxicity. NIH 3T3 viability, CellTiter-Glo ATP luminescence, 48-72 h. Potency, µM (top dose mostly 96.7 µM), without a hit: at the highest dose activity change, negative = cytotoxicity, most hits filed as inhibitors. 4.3% of 94,000 active. AID 1345082; further: on the % scale 0 is the no-effect control and ±100 the full control effect; nearly all actives have a fitted effect of over 55% in size
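Cytotoxicity was measured by CellTiter-Glo ATP luminescence after 48 or 72 h compound exposure at 37 °C. Mouse NIH 3T3 fibroblasts were seeded at 400 cells/well and dosed by 23 nL pin transfer.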
Luciferase inh = Photinus pyralis luciferase inhibition | P08659 | purified P. pyralis luciferase, luminescence, biochemical | Potency, µM (doses to about 115 µM), most hits filed as inhibitors | 2.5% of 76,000 active; further: on the % scale 0 is the no-effect control and ±100 the full control effect; nearly all actives have a fitted effect of over 65% in size
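Purified P. pyralis luciferase (10nM final) in 50mM Tris acetate pH 7.5, 10mM Mg acetate, 0.01% Tween-20, 0.05% BSA with 10uM D-luciferin and 10uM ATP. Compounds titrated qHTS. Luminescence imaged on CCD.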
HEK293 tox = HEK 293 cell cytotoxicity. HEK 293 viability, ATP luminescence (CellTiter-Glo), 48-72 h. Potency, µM (top dose mostly 115 µM), for the others: at the top dose activity change, negative = cytotoxicity, actives largely listed as inhibitors. 6.6% of 94,000 active. AID 1345083; further: on the % scale 0 is the no-effect control and ±100 the full control effect; nearly all actives have a fitted effect of over 60% in size
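HEK 293 cells seeded at 250 cells/well were exposed to compound for 48 or 72 hr at 37 degree Celsius. Viability taken as ATP content by CellTiter-Glo luminescence.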
NPR1 antag = blocks ANP-stimulated signaling of human Npr1 receptor; P16066; HEK293 hNpr1 GloSensor cGMP, ANP-stimulated luminescence; Potency, µM (doses to about 46.3 µM), inactives show at the top dose activity change, negative = inhibition, most hits filed as inhibitors; 1.6% of 76,000 active; AID 1347048; calls by dose curve; further: on the % scale 0 is the no-effect control and ±100 the full control effect; nearly all actives have a fitted effect of over 60% in size
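Compound pre-incubated 30 min at room temperature on GloSensor-loaded HEK293 cells stably carrying hNpr1 and the pGS-40F cGMP biosensor. Stimulation uses hNppA at 0.1 nM final; luminescence is taken at baseline and 20 min post-agonist.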
Npr1 antag conf = hNpr1 antagonism, confirmation assay; shares compounds with NPR1 antag; HEK293 hNpr1 cGMP GloSensor luminescence, ANP-stimulated; Potency, µM (doses to about 57.6 µM), for the others: top-dose activity change, negative = inhibition, most hits filed as inhibitors; 76% of 1,400 active; AID 1347044; calls by dose curve; further: nearly all actives have a fitted effect of over 70% in size
NPR2 antag = hNpr2 antagonism, selectivity versus Npr1. shares compounds with NPR1 antag. HEK293 hNpr2 GloSensor cGMP luminescence, CNP-stimulated. Potency, µM (series often up to 57.6 µM), for inactives: at the top dose activity change, negative = inhibition, actives largely listed as inhibitors. 67% of 1,400 active. AID 1347046; calls by dose curve; further: nearly all actives have a fitted effect of over 70% in size
Target sequence (P20594 whole entry, looked up): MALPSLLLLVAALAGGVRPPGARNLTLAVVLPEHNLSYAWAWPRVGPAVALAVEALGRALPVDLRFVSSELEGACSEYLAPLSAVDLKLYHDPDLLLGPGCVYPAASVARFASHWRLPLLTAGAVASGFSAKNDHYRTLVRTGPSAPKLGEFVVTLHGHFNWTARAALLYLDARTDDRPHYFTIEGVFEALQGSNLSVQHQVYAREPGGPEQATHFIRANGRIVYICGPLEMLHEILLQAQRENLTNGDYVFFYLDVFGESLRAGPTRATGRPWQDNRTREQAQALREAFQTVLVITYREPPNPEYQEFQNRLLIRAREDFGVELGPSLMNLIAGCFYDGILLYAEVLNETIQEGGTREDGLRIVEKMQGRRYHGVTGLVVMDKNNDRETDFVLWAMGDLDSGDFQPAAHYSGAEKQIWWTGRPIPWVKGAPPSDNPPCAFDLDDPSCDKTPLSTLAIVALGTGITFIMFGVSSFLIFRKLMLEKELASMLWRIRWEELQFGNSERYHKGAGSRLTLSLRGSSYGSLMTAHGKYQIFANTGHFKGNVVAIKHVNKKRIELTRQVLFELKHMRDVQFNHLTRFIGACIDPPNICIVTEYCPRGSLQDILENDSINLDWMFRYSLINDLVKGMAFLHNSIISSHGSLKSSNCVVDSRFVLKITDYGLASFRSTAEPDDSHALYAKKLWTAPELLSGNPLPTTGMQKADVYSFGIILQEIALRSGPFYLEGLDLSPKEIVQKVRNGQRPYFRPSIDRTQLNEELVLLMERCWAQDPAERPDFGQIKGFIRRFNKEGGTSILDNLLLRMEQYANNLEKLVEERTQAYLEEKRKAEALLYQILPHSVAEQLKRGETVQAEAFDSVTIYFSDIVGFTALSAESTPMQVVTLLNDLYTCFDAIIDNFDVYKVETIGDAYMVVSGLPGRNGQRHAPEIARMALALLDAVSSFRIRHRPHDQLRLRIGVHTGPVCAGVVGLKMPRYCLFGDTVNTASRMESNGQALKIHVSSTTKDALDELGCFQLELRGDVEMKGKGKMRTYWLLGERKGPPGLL
FLuc inh counter = counter-screen for Npr1 antagonists: firefly luciferase inhibitors; shares compounds with NPR1 antag; purified FLuc enzyme, luminescence, Km substrate; Potency, µM (highest dose often 57.6 µM), for the others: top-dose activity change, negative = inhibition, most hits filed as inhibitors; 0.7% of 1,400 active; AID 1347047; further: 0% is about no effect
GloSensor ctrl = control cell line activity, Npr1 antagonist counter-screen; shares compounds with NPR1 antag; HEK293 GloSensor cGMP, SNP-stimulated, luminescence; 69% of 1,400 active; Potency, µM (top dose mostly 57.6 µM), for the others: at the top dose activity change, negative = inhibition, actives largely listed as inhibitors; AID 1347051; calls by dose curve; further: on the % scale 0 is the no-effect control and ±100 the full control effect; nearly all actives have a fitted effect of over 70% in size
* hit, by the source's call; [ ] = dose if it differs, or a comment. Unless noted, the call rests on the fitted dose curve; in most records, active means well fitted curve in the direction sought with a large enough effect; inconclusive means small, poorly fitted or top-dose-only effect, or another doubt; inactive means no such curve, though single readings can be large; an effect the other way counts as inactive or inconclusive. Potency means the concentration at half of the fitted maximal effect.

COCCCNc1nc2c(S(=O)(=O)c3ccc(C)c(C)c3)nnn2c2ccccc12 was read as NIH3T3 tox inconclusive and HEK293 tox -9.4%.
For CCCNC(=O)C1CCc2sc(C(=O)N(C)C)cc2C1 (stereo unspecified) the results were NIH3T3 tox -2.9%, Luciferase inh inactive, HEK293 tox 0.2% and NPR1 antag -2.6%.
For CCc1nc2c(c(-c3ccc(Cl)cc3)n1)CCN(C(=O)c1ccccc1F)CC2 the results were NIH3T3 tox -21.8%, Luciferase inh inactive, HEK293 tox -21.9% and NPR1 antag -0.5%.
CCCCn1c(=O)c(C(=O)NCC(F)(F)F)nc2cccnc21 was read as NIH3T3 tox -14.5%[138 µM] and HEK293 tox 3.4%[172 µM].
`COc1cccc(-c2noc(CC3CCN(C(=O)COc4cccc(C)c4)CC3)n2)c1` gave NIH3T3 tox inconclusive, Luciferase inh inactive, HEK293 tox inconclusive, NPR1 antag 20µM*, Npr1 antag conf inconclusive, NPR2 antag 30.6µM*, FLuc inh counter 1.7% and GloSensor ctrl 38.5µM*.
`CC1(COc2ccccc2)COc2ccc(C(=O)N3CCN(c4ccccn4)CC3)cc2N1` (stereo unspecified) gave NIH3T3 tox inconclusive, Luciferase inh inactive, HEK293 tox inconclusive and NPR1 antag -11.6%.
CCCCc1ncc(-c2nccn2Cc2noc(CC(C)C)n2)[nH]1 was read as NIH3T3 tox inconclusive, Luciferase inh inactive, HEK293 tox inconclusive and NPR1 antag 0.0%.
`COC(=O)CN1CCOC(c2ccc3cc(OC)ccc3c2)C1` (stereo unspecified) gave NIH3T3 tox inconclusive, Luciferase inh inactive, HEK293 tox inconclusive and NPR1 antag -0.4%.
`Cc1nc(-c2c3n(c(=O)n(CC(=O)Nc4ccccc4Cl)c2=O)CCCCC3)no1` gave NIH3T3 tox -6.4%, Luciferase inh inactive, HEK293 tox inconclusive and NPR1 antag 10.9%.
COc1ccccc1Cn1c(-c2ccccc2)nc(C)c(CCO)c1=O was read as NIH3T3 tox inconclusive, Luciferase inh inactive, HEK293 tox inconclusive and NPR1 antag -0.9%.
For O=C(C1CC1)N1CCC(n2cc(-c3nc(-c4ccccc4)no3)nn2)CC1 the results were NIH3T3 tox inconclusive, Luciferase inh inactive, HEK293 tox inconclusive, NPR1 antag inconclusive, Npr1 antag conf inconclusive, NPR2 antag inconclusive, FLuc inh counter -22.3% and GloSensor ctrl inconclusive.
COc1ccc(-c2noc(Nc3ccc4c(c3)OCO4)n2)cc1 was read as NIH3T3 tox -22.2%, Luciferase inh inconclusive, HEK293 tox inconclusive and NPR1 antag -22.2%.
Screening O=S(=O)(N[C@H]1CO[C@H]2[C@@H]1OC[C@@H]2Nc1nccc(-c2ccc3c(c2)OCO3)n1)c1ccc2ccccc2c1 returned NIH3T3 tox -47.8%, Luciferase inh inactive, HEK293 tox inconclusive, NPR1 antag 12.6µM*, Npr1 antag conf 24.3µM*, NPR2 antag inconclusive, FLuc inh counter -0.4% and GloSensor ctrl inconclusive.
O=C(CC1CCOCC1)NCc1ccc(OC(F)(F)F)cc1 was read as NIH3T3 tox -7.1%, Luciferase inh inactive, HEK293 tox inconclusive and NPR1 antag 0.0%.
For O=C(N[C@H]1CC[C@H](Nc2nccc(-c3cccnc3)n2)C1)c1ccc(O)cc1 the results were NIH3T3 tox inconclusive, Luciferase inh inactive, HEK293 tox inconclusive and NPR1 antag 0.7%.
`O=C(NC[C@H]1Cn2c(-c3ccc4c(c3)OCCO4)cnc2CO1)Nc1ccccc1` gave NIH3T3 tox 89.1µM*, Luciferase inh inactive, HEK293 tox 100µM*, NPR1 antag inconclusive, Npr1 antag conf inconclusive, NPR2 antag inconclusive, FLuc inh counter -12.6%[86.2 µM] and GloSensor ctrl -25.1%[86.2 µM].
CN(C)[S+](=O)([O-])c1ccc2c(c1)OCCN(Cc1ccc(C(F)(F)F)cc1)C2 was read as NIH3T3 tox 44.7µM*, Luciferase inh inactive, HEK293 tox inconclusive, NPR1 antag 17.8µM*, Npr1 antag conf 12.5µM*, NPR2 antag 17.7µM*, FLuc inh counter -13.2%[86.2 µM] and GloSensor ctrl 8.86µM*.
For FC(F)(F)c1ccc(O[C@H]2COCCN(c3nc4ccccc4o3)C2)nc1 the results were NIH3T3 tox inconclusive, Luciferase inh inactive, HEK293 tox 100µM*, NPR1 antag 35.5µM*, Npr1 antag conf 39.6µM*, NPR2 antag 35.3µM*, FLuc inh counter -0.5%[86.2 µM] and GloSensor ctrl 35.3µM*.
Screening O=C(CN1CCCCCCC1)N1CCn2nc(Cc3ccccc3)cc2C1 returned NIH3T3 tox inconclusive, Luciferase inh inactive, HEK293 tox -29.4% and NPR1 antag -12.9%.
For O=C(NCc1ccccc1Cl)c1ccc(CN2C(=O)NC3(CCOCC3)C2=O)cc1 the results were NIH3T3 tox -18.9%, Luciferase inh inactive, HEK293 tox -21.6% and NPR1 antag -23.2%.
Screening COc1cccc(CC(=O)N2CCC(n3cc(-c4nc(-c5ccccc5)no4)nn3)CC2)c1 returned NIH3T3 tox inconclusive, Luciferase inh inactive, HEK293 tox 31.6µM*, NPR1 antag 10µM*, Npr1 antag conf 10.9µM*, NPR2 antag 10.9µM*, FLuc inh counter -23.4% and GloSensor ctrl 12.2µM*.
`O=C(COc1ccc(F)cc1)N1CCC(n2cc(-c3nc(-c4ccccc4)no3)nn2)C1` (stereo unspecified) gave NIH3T3 tox inconclusive, Luciferase inh inconclusive, HEK293 tox inconclusive and NPR1 antag -9.4%.
`O=C(Nc1ccc(F)cc1)C1CCN(c2cc(C(F)(F)F)ncn2)CC1` gave NIH3T3 tox -32.7%, Luciferase inh inactive, HEK293 tox -30.4%, NPR1 antag inconclusive, Npr1 antag conf 21.7µM*, NPR2 antag inconclusive, FLuc inh counter -0.5% and GloSensor ctrl 24.3µM*.
O=C(Nc1cccc(Cl)c1)c1ccc2nc(-c3cccnc3)oc2c1 was read as NIH3T3 tox -22.1% and HEK293 tox -29.6%.
